# Source: PubChem BioAssay
# Only some compounds are listed: those with a hit (about 3.1% of all), similar ones and a draw of the others.
# dFosB activator = mouse delta FosB homodimer activation. P13346. purified delta FosB, TAMRA-CDK5 oligo fluorescence polarization; percent of positive-control signal above neutral wells. activation, % at 25 µM. 0.99% of 340,000 active. AID 493131;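 active = mean activation above about 17%, with every replicate also reaching it, limit read from the data, passing the limit was not always enough; inconclusive = only one of the two conditions met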
# AF4-AF9 inh = blocks AF4 peptide binding to human AF9; P42568; AlphaScreen, biotin-AF4 peptide binding to FLAG-AF9; inhibition, % at 10 µM; 0.47% of 350,000 active;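 active = every replicate reaching a set inhibition limit, whatever the replicate mean, cut at about 25% in these data; inconclusive = mean inhibition reaches that limit but some replicates miss it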;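 note: 0% = plate neutral control median and 100% = total signal loss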
# Target sequence (P42568 whole entry, looked up): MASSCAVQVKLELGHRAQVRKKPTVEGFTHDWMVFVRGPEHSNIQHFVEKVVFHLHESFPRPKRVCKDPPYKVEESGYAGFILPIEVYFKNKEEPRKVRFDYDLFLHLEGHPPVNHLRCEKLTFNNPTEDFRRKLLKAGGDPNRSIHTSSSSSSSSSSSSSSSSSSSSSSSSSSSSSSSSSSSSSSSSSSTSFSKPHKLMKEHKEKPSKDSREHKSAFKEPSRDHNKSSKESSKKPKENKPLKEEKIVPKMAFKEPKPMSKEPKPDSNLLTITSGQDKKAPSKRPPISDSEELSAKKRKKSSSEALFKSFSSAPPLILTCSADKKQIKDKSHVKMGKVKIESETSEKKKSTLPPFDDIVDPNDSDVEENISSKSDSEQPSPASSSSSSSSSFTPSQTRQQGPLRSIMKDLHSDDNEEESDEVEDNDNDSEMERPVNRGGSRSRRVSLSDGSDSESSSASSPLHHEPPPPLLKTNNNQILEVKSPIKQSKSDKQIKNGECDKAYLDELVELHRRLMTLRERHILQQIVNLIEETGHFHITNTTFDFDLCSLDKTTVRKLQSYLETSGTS
# RAD52 anneal inh = inhibitors of human RAD52 DNA annealing. P43351. recombinant RAD52 DNA annealing, FRET fluorescence. inhibition, % at 18.7 µM. 0.46% of 360,000 active. AID 651710;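 active = every replicate showing at least 50% inhibition; inconclusive = mean inhibition at least 50% but not in every replicate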
# DENV2 CPE rescue = protects cells from dengue virus 2 cytopathic effect. DENV2-infected cells, cytopathic effect rescue, plate reader. CPE inhibition, % at 9.99 µM. 1.7% of 350,000 active. AID 651640; in the data active = CPE inhibition above about 20%, passing the limit was not always enough; inconclusive = no clear call, values can overlap the other calls; tested in BHK-21 cells;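 note: 0% = median of neutral control wells and 100% = median of positive control wells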
# RAD54 inh = inhibitors of human RAD54 branch migration | Q92698 | RAD54 Holliday junction branch migration, FAM/BHQ fluorescence | inhibition, % at 10.4 µM | 0.14% of 360,000 active;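 active = mean normalized replicate activity at least 40 and at least half of replicates scoring 40 or more; inconclusive = only one of the two criteria met; inactive = mean below 40 and under half of replicates reaching 40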;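 note: 0% = median of neutral control wells and 100% = median of positive control wells; inhibitors cause a drop in the FAM fluorescence signal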
# GSIS activator = primary screen for activators of insulin secretion dependent on glucose, INS-1E cells, GLuc reporter luminescence; INS-1E GLuc reporter insulin secretion, 2-3 h; activation, % at 16.6 µM; 0.61% of 370,000 active; AID 743287;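 active = lowest replicate activation of at least 40%, so every replicate reaches that level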;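 note: 0% = median of neutral control wells and 100% = median of IBMX positive control wells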
# Starred values were filed as active, the others as inactive; i = inactive; ? = inconclusive; . = not tested or not shown; ! = repeats disagree.
SMILES,dFosB activator,AF4-AF9 inh,RAD52 anneal inh,DENV2 CPE rescue,RAD54 inh,GSIS activator
C[C@H](CO)N1C[C@H](C)[C@@H](CN(C)S(=O)(=O)c2ccc(F)cc2)OCCCC[C@H](C)Oc2ccc(NS(=O)(=O)c3ccccc3)cc2C1=O,.,2,-2,1,8,-19
Cc1ccc(S(=O)(=O)N(C)C[C@H]2OCCCC[C@@H](C)Oc3ccc(NS(=O)(=O)c4c(C)noc4C)cc3C(=O)N([C@@H](C)CO)C[C@@H]2C)cc1,.,0,-57,29*,8,-11
CNC[C@H]1Oc2ccc(NC(=O)c3ccncc3)cc2CC(=O)N([C@H](C)CO)C[C@@H]1C,.,-5,5,64*,16,4
Cc1cc(C(=O)Nc2cccc3c2O[C@@H](CN(C)CC2CC2)[C@@H](C)CN([C@@H](C)CO)C3=O)n(C)n1,.,-4,0,5,-6,11
C[C@@H]1CN([C@H](C)CO)C(=O)c2cc(NS(=O)(=O)c3ccc(Cl)cc3)ccc2O[C@@H](C)CCCCO[C@H]1CN(C)Cc1ccc2c(c1)OCO2,.,14,52*!,-2,-2,-1
C[C@@H]1CCCCO[C@H](CN(C)C(=O)C2CCCCC2)[C@H](C)CN([C@@H](C)CO)C(=O)c2cc(NC(=O)Nc3cccc4ccccc34)ccc2O1,.,-4,6,-3,8,9
CCn1c(CNC(=O)c2cccc(C)c2)nnc1SCC(=O)N1CCOCC1,-1,-17,-6,-4,0,44*
COc1ccc2c3c(n(C)c2c1)[C@@H](CO)N(S(=O)(=O)c1ccc(C)cc1)CC31CN(S(=O)(=O)c2ccc(C)cc2)C1,.,-1,.,63*,.,-12
O=C(NCc1ccc(Cl)cc1)c1cc(=O)[nH]c2ccc(S(=O)(=O)N3CCOCC3)cc12,-10,-17,-12,-6,7,55*
COc1ccc(NC(=O)N(C)C[C@H]2Oc3ccc(NS(C)(=O)=O)cc3CC(=O)N([C@H](C)CO)C[C@H]2C)cc1,.,-4,10,17,3,.
COc1cc(Nc2ccn3nc(-c4ccccc4Cl)cc3n2)cc(OC)c1OC,.,-1,-11,30*,4,3
COc1ccc(CN(C)C[C@@H]2OCCCC[C@H](C)Oc3ccc(NC(=O)NC4CCCCC4)cc3C(=O)N([C@H](C)CO)C[C@@H]2C)cc1,.,4,19,0,-10,-13
O=C1c2ccccc2-c2onc3ccc(N4CCCC4)c1c23,-131,28*,i,.,.,6
C[C@@H]1CN([C@H](C)CO)C(=O)c2cc(C#CCN(C)C)cnc2O[C@H]1CN(C)Cc1cccc(C(=O)O)c1,.,-9,4,30*,.,23
COc1ccc(-c2ccc3c(c2)[C@H]2[C@H](CCN2C(=O)C2CCCC2)[C@H](CO)N3C)cc1,.,26*,49,16,.,-47
C[C@@H]1CN([C@@H](C)CO)C(=O)c2cc(C#CC3CCCCC3)cnc2O[C@@H]1CN(C)Cc1ccncc1,.,8,10,-1,-2,-17
CN[C@H]1C[C@H]2c3[nH]c4ccccc4c3CCN2C(=O)[C@H]1[C@H](C)O,.,3,-12,24*,-3,1
CCc1nc2ccc(C(=O)NCCNC(C)=O)cn2c1N(CC)CCOC,.,46*,-7,-8,12,8
N#C[C@@H]1[C@@H](c2ccccc2-c2cccc(F)c2)[C@@H](CO)N1C(=O)C1CCC1,.,0,6,29*,.,-1
CC(=O)NCc1ccc(C(=O)CCl)cc1,0,-1,-11,13,-8,34
C[C@@H]1CCCCO[C@H](CN(C)C(=O)Nc2ccc(C(F)(F)F)cc2)[C@@H](C)CN([C@@H](C)CO)C(=O)c2cc(NC(=O)C3CCCCC3)ccc2O1,.,-1,-1,22*,-28,5
COc1cc2sc(-c3ccc(S(C)(=O)=O)cc3)c(C(=O)NCc3ccc(C)o3)c2cc1OC,-6,-38,-8,5,1,-5
CCCN1C[C@H](C)[C@@H](OC)CN(C)C(=O)c2ccc(NC(=O)c3cccc(F)c3)cc2OC[C@H]1C,.,45*,3,-10,1,-1
O=C(C[C@@H]1C[C@@H]2c3cc(NC(=O)NC4CCCC4)ccc3O[C@@H]2[C@@H](CO)O1)NCc1cccnc1,.,3,17,-1,.,10
COc1ccccc1-c1cn(CC[C@H]2CC[C@@H](NC(=O)C3CCC3)[C@H](CO)O2)nn1,.,0,7,5,7,-5
Oc1ccccc1N=N/C(=N/Nc1ccccc1O)c1ccccc1,9,-3,-18,?,-3,.
O=C(OCc1ccccc1)N1CCCC2CC1c1ccccc12 (stereo unspecified),.,-5,2,44*,4,-29
